Gal4-VP16 FLuc: counter-screen for ROR gamma inhibitors: Gal4-VP16 reporter; Potency, µM (highest dose often 53.6 µM), for inactives: at the top dose activity, negative = inhibition, usual class: inhibitors; Drosophila S2 Gal4-VP16 UAS-luciferase, luminescence, 20 h; 310,000 tested, 3.5% active;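 also: Gal4-VP16 expression switched on by copper sulfate through the metallothionein promoter; potency is read from the fitted curve at half-maximal effect; % is scaled to controls: 0 for no effect and ±100 for the full control effect; nearly all actives have a fitted effect of over 50% in size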
SW480 rerep: DNA re-replication induction in SW480 cells; SW480 DNA re-replication, Hoechst DNA content imaging, 48 h; 340,000 tested, 1.8% active; Potency, µM (titrated, usually from 46.1 µM), without a hit: at the top dose re-replication activation, hits mostly activators; also: potency is read from the fitted curve at half-maximal effect; % of control where 0% means no effect; nearly all actives have a fitted effect of over 55% in size
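DNA re-replication was detected as more nuclei of elevated Hoechst intensity after 48 hr exposure to compound (23 nL pinned per well of 250 cells).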
IL-1B inflam inh: inhibitors of inflammasome signaling (IL-1 beta secretion); THP-1 LPS/ATP IL-1B secretion, AlphaLISA, 16 h; stronger effect = lower value; activity change, % at 57.5 µM; 360,000 tested, 4.7% active; AID 743279; in the data active = activity change below about -50%; inconclusive = mostly about -30% to -49%; also: % is scaled to controls: 0 for no effect and ±100 for the full control effect
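THP-1 cells pretreated 1 hr with compounds (up to 57.5 uM final), then stimulated with LPS (250 ng/mL final) plus ATP (1.25 mM final); secreted IL-1B measured by AlphaLISA after 16 hr, decreased signal indicating inhibition.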
MCF10A rereplic: DNA re-replication induction in MCF 10a cells; MCF 10A DNA re-replication, Hoechst nuclear intensity, 48 h; Potency, µM (doses to about 46.1 µM), for inactives: top-dose activity, positive = re-replication, most hits filed as activators; 350,000 tested, 2.9% active; AID 624296; also: potency is read from the fitted curve at half-maximal effect; % of control where 0% means no effect; nearly all actives have a fitted effect of over 50% in size
RORg inh: blocks mouse ROR gamma transcriptional activity | P51450 | Drosophila S2 Gal4-RORgamma UAS-luciferase reporter, 20 h | Potency, µM (series often up to 53.6 µM), inactives show top-dose activity change, negative = inhibition, actives largely listed as inhibitors | 310,000 tested, 5.4% active; also: potency is read from the fitted curve at half-maximal effect; % is scaled to controls: 0 for no effect and ±100 for the full control effect; nearly all actives have a fitted effect of over 60% in size
Target sequence (P51450 whole entry, looked up, the tested form may be a part): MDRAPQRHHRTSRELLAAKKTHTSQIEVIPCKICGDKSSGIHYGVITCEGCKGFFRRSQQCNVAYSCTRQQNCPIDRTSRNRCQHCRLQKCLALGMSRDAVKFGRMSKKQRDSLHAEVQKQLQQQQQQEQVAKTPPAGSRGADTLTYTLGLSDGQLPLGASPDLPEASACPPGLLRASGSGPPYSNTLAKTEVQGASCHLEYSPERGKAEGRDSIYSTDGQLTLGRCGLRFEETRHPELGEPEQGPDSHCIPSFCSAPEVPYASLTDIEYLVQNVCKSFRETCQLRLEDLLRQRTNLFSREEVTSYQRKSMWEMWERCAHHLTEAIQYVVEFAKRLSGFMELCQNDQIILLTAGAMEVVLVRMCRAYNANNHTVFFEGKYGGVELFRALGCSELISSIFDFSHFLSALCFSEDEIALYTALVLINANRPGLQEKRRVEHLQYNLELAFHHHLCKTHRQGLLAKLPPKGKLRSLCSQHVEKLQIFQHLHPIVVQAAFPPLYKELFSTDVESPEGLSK
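In this cell-based reporter format, copper sulfate (700 uM final) drives Gal4–ROR gamma fusion expression from a metallothionein promoter in Drosophila Schneider cells; compounds preincubated 1 hr, reporter read after 20 hr at ambient temperature.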
* hit, by the source's call; ? = inconclusive; . = not tested or not shown; ! = a repeat was not active; [ ] = another dose, or the depositor's remark. Compounds with a hit are over-represented: about 11% of the library has one in this group of screens. Unless noted, calls follow the shape of the dose curve; as a rule, active = well fitted curve in the direction sought with a large enough effect; inconclusive = small, poorly fitted or top-dose-only effect, or another doubt; inactive = no such curve, though single readings can be large; an effect the other way counts as inactive or inconclusive.

SMILES	Gal4-VP16 FLuc	SW480 rerep	IL-1B inflam inh	MCF10A rereplic	RORg inh
COc1ccc(N=C2NC(=O)/C(=C\C=C\c3ccco3)S2)cc1	?	-2%	-63*	3%	-17%
O=C(Nc1nc2ccccc2s1)c1ccccc1[N+](=O)[O-]	20%	-24%	-14	0.73µM*	?
CC(C)=NNc1nc2sc3c(c2c(=O)[nH]1)CC(C)(C)OC3	-3%	?	0	12µM*	-13%
Cc1ccsc1C(=O)Nc1nnc(-c2ccco2)o1	?	13%	9	7%	0.28µM*
CCCC[C@H]1CCCO[C@@](C(=O)NCc2cc(C)n(C)n2)(C(F)(F)F)C1	-9%	.	.	.	-7%
COc1ccccc1CCn1c(=O)c(-c2ccc(F)c(F)c2)nc2cncnc21	-15%	.	.	.	-13%
S=C(NCc1ccco1)Nc1ccc(Br)cc1Cl	-25%	2%	-83*	18%	13µM*
O=C(C1=C[C@@H](c2ccc3c(c2)OCO3)C[C@@H](OCc2ccc(CO)cc2)O1)N1CCOCC1	7%	-11%	-9	0%	0%
Fc1ccc(/C=N/NC(=S)Nc2cccnc2)cc1F	1%	-14%	-8	-2%	-2%
CCOC(=O)C1CCCN(C(=O)c2sc(-c3ccccc3)nc2C)CC1 (stereo not given)	.	.	0	.	.
CCCCN1C(=O)C(=O)N(CC(=O)c2cc(C)n(C3CC3)c2C)C1=O	.	-4%	0	6%	.
COc1ccc(/C=C2/SC(=S)N(NS(=O)(=O)c3ccc(C)cc3)C2=O)cc1	5%	4%	-56*	0%	-13%
NC(=O)C1CCCN1C(=O)C(Cc1cnc[nH]1)NC(=O)C1CCC(=O)N1 (stereo not given)	7%	.	.	.	-2%
Cc1ccc(NC(=O)c2ccc([N+](=O)[O-])o2)cc1S(=O)(=O)N1CCOCC1	-21%	1.5µM*	-94*	2.1µM*	-15%
CCn1ccc(C(=O)N2CCN(c3ncccn3)CC2)n1	3%	-3%	-4	-27%	6%
Cc1cc(C(=O)N/N=C/c2ccco2)c2ccccc2n1	-11%	?	14	?	-3%
Cc1ccccc1OCC(=O)NC(=S)Nc1ccccc1N1CCN(S(C)(=O)=O)CC1	?	10%	-8	-5%	10µM*
c1cc(OCC2CO2)cc(OCC2CO2)c1 (stereo not given)	-1%	.	.	.	-17%
CCOC(=O)C(=NC(C)(C)C)NNc1cc(Cl)ccc1Cl	5%	-1%	0	?	-9%
CCOC(=O)[C@]12CCC=C1N(Cc1ccc(Cl)cc1Cl)C(=O)[C@H](CC(=O)N1CCSCC1)C2	.	.	-23	.	.
Cc1cc(C)c(S(=O)(=O)N2CCN(C(=O)c3cc4ccccc4oc3=O)CC2)c(C)c1	.	-11%	-17	?	.
CC(C)N1CCC(n2nccc2NC(=O)c2ccc3c(c2)OCO3)CC1	2%	1%	26	-3%	-2%
Cc1ccc(NC(=S)N2CCN(c3ccccc3F)CC2)c(C)c1	7.1µM*	-1%	13	0%	8.9µM*
CC(=O)N1CCN(S(=O)(=O)c2cccc(C(=O)N3CCN(S(=O)(=O)c4c(C)c(C)cc(C)c4C)CC3)c2)CC1	.	.	-15	.	.
COC(=O)CCCC[C@@H]1O[C@H](CCc2ccccc2)Cc2[nH]c(=S)[nH]c(=O)c21	.	.	28	.	.
SMILES	Gal4-VP16 FLuc	SW480 rerep	IL-1B inflam inh	MCF10A rereplic	RORg inh
O=C(CCNS(=O)(=O)c1ccccc1)OCC(=O)c1ccc[nH]1	.	0%	2	-2%	.
COc1cccc(C(C)(O)c2nc(-c3ccccc3)cs2)c1 (stereo not given)	.	.	5	.	.
CC(C)(C)OC(=O)NCc1ccc(CNC(=O)c2[nH]cnc2C(=O)NC2CCN(C(=O)OC(C)(C)C)CC2)cc1	.	-7%	17	18µM*	.
CCOC(=O)C1=C(O)/C(=C/c2cc(OC)c(O)c(OC)c2)SC1=Nc1ccc(OC)cc1	?	?	-9	16µM*	18%
CC(C)Cc1ccc(/C=C/C(=O)NC2CC2)cc1	16µM*	14%	-23	?	?
CCCCCCC/C=C/C1=CC2(C)CC1(C)C(CCCCCCC)CC2=O (stereo not given)	-8%[10 µM]	.	.	.	-9%[10 µM]
OC[C@H]1O[C@@H](c2nc(-c3ccc(Br)cc3)no2)C[C@@H]1O	.	.	0	.	.
Cc1ccnc(N/N=C/c2ccco2)n1	13%	16µM*	-1	2.9µM*	-23%
O=C(COC(=O)c1cc[n+]([O-])cc1)Nc1cccc(Br)c1	.	?	7	-19%	.
CCN(CC)CCN(Cc1cc2cc3c(cc2[nH]c1=O)OCO3)C(=S)NCC(C)C	-1%	5%	0	?	6%
CCCc1cc(C(=O)N/N=C/c2ccc(C)o2)c2ccccc2n1	0%	?	61	?	10µM*
O=C(/C=C\c1cccs1)c1c(O)ccc2ccc(=O)oc12	-18%	5%	-83*	21µM*	-22%
O=C(COc1ccccc1-c1ccccc1)N/N=C/c1ccccn1	?	4%	55	?	?
COc1cc(/C=N/NC(=O)c2cccc([N+](=O)[O-])c2)ccc1OCc1ccccc1	?	-7%	-3	1%	3.2µM*
Cn1c(=O)n(C)c2cc([N+](=O)[O-])c(N3CCN(C(=O)c4ccc(Cl)cc4)CC3)cc21	-1%	?	-80*	-32%	-3%
CCN(CC)CCNc1nc2c(c(=O)n(C)c(=O)n2C)n1C/C=C(/C)Cl	5%	0%	-8	16µM*	-8%
COc1ccc(C(=O)Nn2c(SCC(=O)NC3CCCC3)nc3ccccc3c2=O)cc1	?	-17%	-20	-3%	?
Cc1ccsc1CN(C)CC(=O)Nc1ccccc1C(=O)NC1CC1	.	3%	14	1%	.
Cn1nnnc1Sc1ncnc2scc(-c3ccccc3Br)c12	.	?	.	19%	.
COc1ccc(C(CNC(=O)C(CCSC)NC(=O)c2ccccc2Cl)N2CCCCC2)cc1 (stereo not given)	.	0%	-10	3%	.
Cc1cccc(NC(=S)N2CCN(c3ccccc3)CC2)c1	?	-1%	-16	5%	10µM*
